aSyn 5UTR act – Activators via SNCA 5'UTR binding, MLPCN | alpha-synuclein 5'UTR reporter, activators screen | activity score, % (tested at 7.5 µM), hits read low | actives 7.1% (n = 300,000) | AID 1814; in the data active means activity score below about -60%
Hits are given with their value; - = inactive. A selection follows.

SMILES	aSyn 5UTR act
Cc1ccc(NC(=O)c2cc3ccccc3o2)nc1	-94.6
CCOc1ccc(NC(=O)c2nccnc2CO)cc1	-120
O=c1c(-c2ccc(O)cc2)coc2cc(OC3OC(CO)C(O)C(O)C3O)cc(O)c12 (stereo not drawn)	-82.9
Clc1ccccc1OCCn1nnc2ccccc21	-169
Oc1oc(-c2ccccc2)nc1/C=N/c1ccccn1	-86
Cc1[nH]c2ccccc2c1/C=N/Nc1cccc(C(=O)O)c1	-101
CN(C)CC(C(=O)c1ccccc1)c1ccccc1 (stereo not drawn)	-171
CCOC(=O)c1cccc(NC(=O)c2cncc(Br)c2)c1	-82
COc1cccc2c1OCC(C(=O)Nc1nccs1)=C2	-122
Cc1cn(CCC(=O)Nc2ccccc2N2CCOCC2)c2ccccc12	-106
O=c1c(C=NCCCO)c(-c2ccccc2)[nH]n1-c1nc2ccccc2s1	-
O=C(NCc1cccs1)c1ccc(N2CCCCC2)nc1	-131
COP(=O)(OC)C(Nc1ccc(C)cc1)c1ccc([N+](=O)[O-])cc1 (stereo not drawn)	-159
COc1ccc(OC)c(NC(=O)c2cc(-c3c(C)cc(C)cc3O)n[nH]2)c1	-112
O=C(c1ccc(F)cc1)c1cc2ccccc2o1	-171.4
CCOc1ccc(/C=C2\CCC(C3CCCC3)C2=O)cc1 (stereo not drawn)	-229
O=C(NNC(=O)c1ccccc1O)c1cc2ccccc2o1	-86
CC(=O)N(C(C)=O)c1ncc2c([nH]c3ccccc32)c1C#N	-
COc1ccc(Nc2oc(-c3ccccc3F)nc2C#N)cc1	-103
CC(C)CCSc1nc2ccccc2[nH]1	-107
CC(=O)c1cccc(NC(=O)CN2C(=O)COc3ccc(S(=O)(=O)N4CCOCC4)cc32)c1	-
NS(=O)(=O)c1ccc(C(=O)Nc2ccc(-c3nc4cccnc4s3)cc2)cc1	-120.8
Cc1cccc(/C=C2\CCC(=C3SCCCS3)C2=O)c1	-
NC(=NCCCCCCN=C(N)/N=C(\N)Nc1ccc(Cl)cc1)/N=C(\N)Nc1ccc(Cl)cc1	-
O=C(NCc1cccnc1)Nc1ccc(Cl)c(Cl)c1	-110
SMILES	aSyn 5UTR act
Cc1ccc2nc3ccc(N4CCCC4)nn3c(=O)c2c1	-162.5
Cc1ccc(S(=O)(=O)N2CCCCC2CCNC(=O)C(=O)NCc2ccco2)cc1 (stereo not drawn)	-66.5
O=C(COc1ccccc1F)Nc1ccc2c(c1)OCCO2	-75
Cc1cc(NC(=O)CSc2nc3ccccc3cc2C#N)no1	-158
Cc1onc(-c2ccccc2)c1C(=O)NC(=S)NNC(=O)c1ccc(O)cc1O	-
CCOc1ccc2nc(SCC(=O)N(C)C)[nH]c2c1	-92
Nc1ccccc1NC(=O)NC(=O)c1ccccc1	-169
O=C(CNc1ccc2c(c1)OCO2)N/N=C\c1cn(Cc2ccccc2)c2ccccc12	-
CCNc1nc(-c2ccc(Cl)cc2)cs1	-169
O=c1c([N+](=O)[O-])c(N2CCOCC2)c2ccccc2n1Cc1ccccc1	-
COc1ccc(-c2cc3ccc(OCC(N)=O)cc3oc2=O)cc1OC	-65
Cc1ccc2cc(CN(CC3CCCO3)S(=O)(=O)c3ccc4c(c3)OCCO4)c(=O)[nH]c2c1C (stereo not drawn)	-108.0
Cc1ccc2cc(NC(=O)c3ccccc3C)ccc2n1	-195
COc1ccccc1CC(=O)c1ccc(OCc2ccccc2)cc1	-73
Cc1ccc(-c2cc(NC(=O)c3ccccc3)on2)cc1	-190
COc1ccc(C(=O)Nc2ccc3[nH]ccc3c2)cc1OC	-134.2
c1ccc2nc(SCc3cn4ccccc4n3)cnc2c1	-66
CC(=O)c1cccc(OCc2cc(C(=O)N3CCSCC3)no2)c1	-152
Cc1cccc(-n2ncc3c(N(C)C4CCCCC4)ncnc32)c1	-
Nn1c(COc2ccc(Cl)cc2)nc2ccccc2c1=O	-67
O=C(Nc1ccc2oc(-c3ccccc3)nc2c1)c1cccs1	-295
O=C(Nc1nccs1)c1ccc(-c2ccc(F)cc2)o1	-260
O=C(Nc1cccc(Cl)c1)c1ccc(Cn2cc(Cl)cn2)cc1	-70
CCN(CC)CCn1c2ccccc2c2cnc(N)c(C#N)c21	-655.4
O=C(COc1cccc2c1CCNC2=O)Nc1cccc(C(F)(F)F)c1	-84.4
SMILES	aSyn 5UTR act
Cc1ccccc1NC(=O)Nc1nc2ccc(S(C)(=O)=O)cc2s1	-85
COc1ccc(NC(=O)Nc2ccccc2SC)cc1	-113.2
Brc1ccc(C2=CC(c3cccs3)n3ncnc3N2)cc1 (stereo not drawn)	-107
COc1cc(OC)c(NC(=O)c2cccc(F)c2)cc1Cl	-63.9
Cc1nc(-c2ccccc2)sc1C(=O)NN	-102
O=c1c2c3c(sc2nc(NCCO)n1Cc1ccco1)CCCCC3	-118.0
COc1ccc(O)c(/C=N/NC(=O)c2ccc(OCc3cccc(Br)c3)cc2)c1	-
COc1cc(OC)c(C(=O)Nc2ccc3ccccc3c2)cc1OC	-232
COC(=O)c1ccccc1NC(=O)CC(=O)Nc1ccccc1C(=O)OC	-64
COc1cc(O)cc(O)c1C(=O)/C=C/c1ccccc1	-140
COc1ccc(/C=C2\OC(=O)c3c(OC)cccc32)cc1OC	-200.2
Cc1cnc(NC(=O)CSc2ccccc2)s1	-108
O=C(Nc1nnc(S(=O)(=O)N2CCN(c3ccc(F)cc3)CC2)s1)c1ccccc1	-63
C/C(=N\NC(=O)OC(C)(C)C)c1ccccc1Br	-84.4
CC(C)(C)NC(=O)N1CCN(c2nc(-c3ccccc3)ns2)CC1	-118.9
O=C(Nc1ccc(C(=O)N2CCCC2)cc1)c1ccccc1F	-65.4
Cc1cc2ccc3ccccc3c2cc1CN(C)C	-76
CC1CCc2nc(NC(=O)C3CC3)sc2C1 (stereo not drawn)	-137.8
COc1c(C(=O)Nc2nccs2)ccc2ccccc12	-172
COc1cc([C@@H]2c3cc4c(cc3[C@H](O)[C@H]3COC(=O)[C@H]23)OCO4)cc(OC)c1OC	-
C=CCN(C(=O)CCc1ccccc1OC)c1nc(-c2ccc(S(C)(=O)=O)cc2)cs1	-
CCCOc1ccc(C(=O)Nc2ccc(C)cc2[N+](=O)[O-])cc1	-72
Cc1cc(NC(=O)CSc2nc3ccccc3c(=O)n2C2CCCC2)no1	-
Cc1ccc2cc(NC(=O)Cc3ccccc3)ccc2n1	-127
COc1ccc2oc(C(=O)Nc3nc4ccccc4[nH]3)c(C)c2c1	-102
SMILES	aSyn 5UTR act
COc1cc([N+](=O)[O-])ccc1NC(=S)Nc1cccc(C(=O)O)c1	-72
Nc1c(C(=O)O)cnc2c(-c3ccc(Cl)cc3)cnn12	-72.0
Cc1ccc(S(=O)(=O)N2CCCCC2CCNC(=O)C(=O)NCCc2ccco2)cc1 (stereo not drawn)	-101.8
CCC(=O)N1CCN(c2ccc(NC(=O)c3ccc([N+](=O)[O-])o3)cc2)CC1	-
CCN1CCN(c2cc(C)c3cc(NC(=O)c4ccc(OC)c(OC)c4)ccc3n2)CC1	-72
c1ccc2c(c1)Cn1c-2nc2ccccc21	-124
O=C(NC(=O)c1ccccc1)Nc1ccc(-c2cnco2)cc1	-143
Cc1cccc(NC(=O)c2cc([N+](=O)[O-])ccc2Cl)c1O	-85
N#Cc1ccccc1OCC(=O)Nc1ccc2c(c1)OCCCO2	-160
S=c1nc[nH]c2nc[nH]c12	-
CCCC1CCC(c2ccc(OCC)cc2)=CC1=O (stereo not drawn)	-216
COc1ccccc1C1=NC(c2ccc(C)cc2)N=C1C (stereo not drawn)	-77.8
Oc1ccc(-c2nccc(-c3ccccn3)n2)cc1	-188
O=C(CSc1cccs1)Nc1ccc2ccccc2c1	-126
Cc1nc(-c2noc(-c3ccc(Cl)cc3)n2)c(C(F)(F)F)o1	-103
